Structures are written as SMILES. Activity calls are given as the source filed them. No rule for the calls is given here.
Potency is read from the fitted curve at half-maximal effect.

The test has as its system HIV-1 nucleocapsid protein NCp7 (binding to TG oligonucleotide). The experiment in a line: HIV Nucleocapsid (AID 346).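 Also: potency is for inhibitors that block NC binding and lower polarization.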 The conditions noted are these: HIV-1 NC / fluorescein-TGTGTGTG probe, fluorescence polarization. The method in brief:
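Fluorescence polarization binding of 100 nM HIV-1 NC to 10 nM fluorescein-labelled TG4xF oligonucleotide. Buffer was Hepes pH 7.5 with 250mM NaCl, 1uM ZnCl2, TCEP and 2-mercaptoethanol. Compounds were incubated 1 hr at room temperature before the read.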
A general note: Polarisation of emitted light reports the rotation of a fluorescent probe.
Regarding `Cc1noc(C)c1-c1ccc2ncnc(N(C)Cc3ccco3)c2c1`, the Potency was > 20 µM (inactive).

Turning to `COc1ccc2[nH]cc(CCNc3ncnc4ccc(-c5ccc6c(c5)OCO6)cc34)c2c1`, the Potency was > 20 µM (inactive).

Take `CC(=O)NCCNc1cc(-c2ccccc2CN(C)C)ncn1`: the Potency is > 20 µM (inactive).

`Cn1cccc1C(=O)N1CCC[C@@]2(CCN(c3ccncc3)C2)C1`: the Potency was > 20 µM (inactive).

Consider `COc1ccc(NC(=O)N2CC[C@@]3(CCCN(C(=O)c4c(C)noc4C)C3)C2)cc1`, for which the Potency was > 20 µM (inactive).

For `COc1ccccc1CNc1ccnc(-c2cccc(C#N)c2)n1`, the Potency was > 20 µM (inactive).

As to `COC(=O)N1CCC2(CC1)CN(C(=O)Nc1cccc(F)c1)C2`, the Potency was > 20 µM (inactive).

Turning to `CN(C)c1ncc2nc(-c3cccs3)c(=O)n(C[C@H]3CCCO3)c2n1`, the Potency is > 20 µM (inactive).

Take `Cc1noc(C)c1-c1ccc2ncnc(NC3CCNCC3)c2c1`: the Potency is > 20 µM (inactive).

On to `Cc1noc(C)c1-c1nc(N(C)Cc2ccco2)c2ccccc2n1`, for which the Potency was > 20 µM (inactive).

Consider `COc1cccc(Nc2ncc3ncc(=O)n(C4CC4)c3n2)c1`, for which the Potency is > 4 µM (inactive).

With `FC(F)(F)c1cc(CN2CC[C@@]3(CCCNC3)C2)cc(C(F)(F)F)c1`, the Potency is > 20 µM (inactive).

Consider `COc1ccc(CNc2ncncc2-c2cccc(C#N)c2)c(OC)c1`, for which the Potency is > 20 µM (inactive).

Turning to `c1cc(NC2CC2)nc(-c2ccoc2)n1`, the Potency was > 20 µM (inactive).

On to `COCCn1c(=O)cnc2cnc(N(C)C)nc21`, for which the Potency is > 20 µM (inactive).

As for `CC(=O)N1CCC2(CC1)CN(c1cccc(-c3ccccc3)c1)C2`, the Potency was > 20 µM (inactive).

On to `O=c1c(-c2ccc(F)c(F)c2)nc2cncnc2n1-c1ccccc1`, for which the Potency is > 20 µM (inactive).

Take `COc1ccc(C(=O)N2CCC[C@@]3(CCN(CC(C)C)C3)C2)cc1`: the Potency is > 20 µM (inactive).

Turning to `c1ccc(Nc2ncnc3ccc(-c4ccoc4)cc23)cc1`, the Potency was > 20 µM (inactive).

Take `c1cncc(-c2cncnc2NC2CCNCC2)c1`: the Potency is > 20 µM (inactive).

For the compound `CCNc1ncc2nc(-c3cccc(C#N)c3)c(=O)n(C)c2n1`, the Potency is > 20 µM (inactive).

With `Cn1c(=O)c(-c2ccccc2)nc2cncnc21`, the Potency is > 20 µM (inactive).

For `Cc1cnc(CNc2ncncc2-c2ccc(N(C)C)cc2)cn1`, the Potency is > 20 µM (inactive).

For `O=C(c1cc(C(F)(F)F)cc(C(F)(F)F)c1)N1CCC2(CCCN(Cc3ccccc3)C2)CC1`, the Potency was > 20 µM (inactive).

For `O=C(Nc1cccc(F)c1)N1CCC2(CC1)CCN(C(=O)c1ccncc1)CC2`, the Potency was > 20 µM (inactive).

Regarding `N#Cc1cccc(NC(=O)N2CC3(CCN(C(=O)c4cnccn4)CC3)C2)c1`, the Potency is > 20 µM (inactive).

For `COc1ccccc1-c1cncnc1NCc1cccnc1`, the Potency was > 20 µM (inactive).

In the case of `CC(=O)NCCNc1ncnc2ccc(-c3ccccc3Cl)cc12`, the Potency is > 20 µM (inactive).

Consider `O=C(c1ccco1)N1CCC2(CCCN(c3ccccc3)C2)CC1`, for which the Potency was > 20 µM (inactive).

For `COc1ccc(C(=O)N2CCC3(CC2)CN(C(=O)Nc2ccccc2)C3)cc1`, the Potency was > 20 µM (inactive).

For the compound `O=c1c(CCc2ccccc2)nc2cnc(N3CCNCC3)nc2n1Cc1cccs1`, the Potency was > 20 µM (inactive).

As for `O=C(Nc1ccccc1)N1CCCC2(CCNCC2)C1`, the Potency is > 20 µM (inactive).

`CN(Cc1ccco1)c1ccnc(-c2cccc(C#N)c2)n1`: the Potency is > 20 µM (inactive).

Take `COc1ccc2[nH]cc(CCNc3nc(-c4cccc(C#N)c4)nc4ccccc34)c2c1`: the Potency is > 20 µM (inactive).

For the compound `COc1ccc(NC(=O)N2CC3(CCN(C(=O)c4ccco4)CC3)C2)cc1`, the Potency was > 20 µM (inactive).

`CN1CCN(c2ncc3nc(-c4cccs4)c(=O)n(-c4ccccc4)c3n2)CC1`: the Potency is 16.7 µM (inactive).

As to `COCCn1c(=O)c(CCc2ccccc2)nc2cnc(OC)nc21`, the Potency is > 20 µM (inactive).

In the case of `CC(=O)N1CCC2(CCCN(c3ccccn3)C2)CC1`, the Potency was > 20 µM (inactive).

Regarding `CS(=O)(=O)N1CCC2(CC1)CN(c1ccc(-c3ccccc3)cc1)C2`, the Potency was > 20 µM (inactive).

In the case of `COCC(=O)N1CCC[C@@]2(CCN(C(=O)Nc3ccc(OC)cc3)C2)C1`, the Potency was > 20 µM (inactive).

(Values after PubChem BioAssay (NCATS).)
